HT1080NT lethal – kills 2HG-producing HT-1080-NT fibrosarcoma cells | Potency, µM (titrated, usually from 46.1 µM), for the others: at the highest dose activity, negative = less viability, most hits filed as cytotoxic | HT-1080-NT fibrosarcoma viability, CellTiter-Glo ATP luminescence, 48 h | 1.6% of 360,000 active | AID 686970;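 note: NT is the 2HG producing partner of a matched IDH1 knockdown line; potency is the fitted concentration of half-maximal effect; 0% = DMSO-treated cells and -100% = media-only wells without cells; nearly all actives have a fitted effect of over 55% in size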
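Viability of the 2HG-overproducing fibrosarcoma line after 48 hours of compound exposure at 37 degrees C was determined by luminescence with CellTiter-Glo, and concentration-effect curves were then fitted and categorized.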
DT40 TDP1 CPT – growth inhibition of DT40 Tdp1-/-;hTDP1 cells with camptothecin (screen for TDP1 inhibitors). AID 686979. Potency, µM (doses to about 46.2 µM), without a hit: at the top dose activity change, negative = growth inhibition, most hits filed as inhibitors. 12% of 420,000 active. chicken DT40 Tdp1-/-;hTDP1 cells + 20 nM CPT, ATP luminescence, 48 h; note: potency is the fitted concentration of half-maximal effect; nearly all actives have a fitted effect of over 55% in size
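Cell growth measured by CellTiter-Glo luminescence after a minimum 48 h, 37 C compound exposure with 20 nM CPT in Tdp1-knockout DT40 cells stably expressing hTDP1, seeded 400/well; qHTS titration format.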
DT40 TDP1 no CPT – qHTS for Inhibitors of human tyrosyl-DNA phosphodiesterase 1 (TDP1): qHTS in cells in absence of CPT; DT40 Tdp1-/- hTDP1 cells, no CPT, ATP luminescence, 48 h; Potency, µM (series often up to 46.2 µM), inactives show at the highest dose activity change, negative = growth inhibition, actives largely listed as inhibitors; 15% of 420,000 active; AID 686978, 2013; note: potency is the fitted concentration of half-maximal effect; nearly all actives have a fitted effect of over 55% in size
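Chicken DT40 Tdp1-/- cells complemented with human TDP1, screened without camptothecin (DMSO vehicle only), 400 cells/well. Compounds pin-transferred, cells incubated at 37 °C for at least 48 hr. Growth read as ATP-dependent luminescence (CellTiter-Glo, 30 min at RT).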
HT1080 IDH1KD tx – toxicity to HT-1080 IDH1 knockdown cells (counter line); HT-1080 IDH1 knockdown viability, ATP luminescence, 48 h; Potency, µM (series often up to 46.1 µM), for inactives: top-dose activity, negative = toxicity, hits mostly cytotoxic; 2% of 360,000 active; AID 686971;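 note: potency is the fitted concentration of half-maximal effect; 0% = DMSO wells and -100% = cell-free medium wells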
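% activity derives from luminescence (CellTiter-Glo), normalised to DMSO and no-cell wells. HT-1080-IDH1KD cells, 750/well, had 48 h compound exposure at 37 °C.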
IL-1B inflam inh – inhibitors of inflammasome signaling (IL-1 beta secretion); THP-1 LPS/ATP IL-1B secretion, AlphaLISA, 16 h; stronger effect = lower value; 4.7% of 360,000 active; activity change, % at 57.5 µM; AID 743279; in the data active = activity change below about -50%; inconclusive = mostly about -30% to -49%
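Secreted IL-1B measured by AlphaLISA bead assay after 16 h compound exposure of THP-1 cells; compounds (final up to 57.5 uM) added 1 h before LPS (250 ng/mL) and ATP (1.25 mM) stimulation; lower signal means less secretion.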
ALOX12 inh – blocks human arachidonate 12S-lipoxygenase | 1.1% of 580,000 active | purified 12hLO, xylenol orange hydroperoxide absorbance | Potency, µM (top dose mostly 108 µM), for the others: at the top dose activity change, negative = inhibition, usual class: inhibitors; note: potency is the fitted concentration of half-maximal effect
Target sequence (P18054 whole entry, looked up): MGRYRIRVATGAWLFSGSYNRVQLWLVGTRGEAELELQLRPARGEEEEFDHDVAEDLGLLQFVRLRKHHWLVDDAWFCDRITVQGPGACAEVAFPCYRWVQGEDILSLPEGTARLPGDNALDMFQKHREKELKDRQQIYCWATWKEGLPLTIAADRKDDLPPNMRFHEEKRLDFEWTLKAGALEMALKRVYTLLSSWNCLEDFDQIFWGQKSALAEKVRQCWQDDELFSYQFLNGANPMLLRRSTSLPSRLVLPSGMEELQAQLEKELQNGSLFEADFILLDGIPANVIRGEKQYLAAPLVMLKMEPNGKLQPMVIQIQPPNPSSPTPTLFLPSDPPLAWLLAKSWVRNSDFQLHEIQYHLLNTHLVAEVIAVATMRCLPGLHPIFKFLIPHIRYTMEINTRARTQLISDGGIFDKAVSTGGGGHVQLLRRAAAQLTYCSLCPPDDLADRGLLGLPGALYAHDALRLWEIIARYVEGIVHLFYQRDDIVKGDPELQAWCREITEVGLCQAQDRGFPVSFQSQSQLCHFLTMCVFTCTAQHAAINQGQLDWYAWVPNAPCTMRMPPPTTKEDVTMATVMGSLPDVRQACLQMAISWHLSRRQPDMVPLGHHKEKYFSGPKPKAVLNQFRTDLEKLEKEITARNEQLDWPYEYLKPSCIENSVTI
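Purified human 12hLO at 150 nM in 25 mM Hepes, 0.01% Triton X-100, pH 7.0, preincubated 15 min at room temperature with compound. Reaction started with 40 uM arachidonic acid, 30 min at room temperature. Hydroperoxide measured by Fe-xylenol orange, 573/405 nm absorbance ratio.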
An asterisk follows results filed as active; ? = inconclusive; . = no result given; [ ] = remark or other dose. This is one part of a sample in which hits are shown more often than they occur. Unless noted, calls come from the whole dose curve; as a rule, active = well fitted curve in the direction sought with a large enough effect; inconclusive = small, poorly fitted or top-dose-only effect, or another doubt; inactive = no such curve, though single readings can be large; an effect the other way counts as inactive or inconclusive. Unless noted, % is set by controls: 0 for no effect and ±100 for the full control effect.

SMILES	HT1080NT lethal	DT40 TDP1 CPT	DT40 TDP1 no CPT	HT1080 IDH1KD tx	IL-1B inflam inh	ALOX12 inh
Cc1nc(NC(=O)CSc2nnc(-c3ccc4c(c3)OCO4)o2)c(Cl)cc1Cl	-3%	-16%	?	-1%	23	18%
CCc1c(C)sc(NC(=O)OC)c1C#N	.	.	.	.	.	25µM*
COc1ccc(S(=O)(=O)Nc2ccc3c(c2)n(C)c(=O)n3C)cc1F	?	23µM*	?	-18%	-14	-20%
Cc1cc(OCC(=O)Nc2cccc(S(=O)(=O)NC3=NCCCCC3)c2)ccc1Cl	-6%	?	2.6µM*	-2%	?	-14%
COc1ccc(-c2nc3cc(C(C)C)ccc3o2)cc1NC(=O)c1ccc(C)c(Cl)c1	.	21µM*	18µM*	.	.	-16%
CCOC(=O)[C@]12CCCC=C1N(Cc1ccc(Cl)cc1Cl)C(=O)[C@H](CC(=O)NCc1ccc(C)o1)C2	?	?	?	?	-7	-14%
CCOc1cc(CNC(=O)C2COc3ccccc3C2)cc(OCC)c1OCC (stereo not drawn)	.	15µM*	?	.	.	10%
COCCNC(=O)/C(C#N)=C/c1cccc(/C=C(\C#N)C(=O)NCCOC)c1	?	5.8µM*	12µM*	?	-99*	-16%
N#C/C(=C\c1ccccc1[N+](=O)[O-])c1nc(C2CC2)cs1	-8%	?	?	-24%	-78*	-9%
C=CCn1c(SCc2c(C)noc2C)nc2sc(C)c(C)c2c1=O	16µM*	21µM*	18µM*	11µM*	-22	-11%
COc1ccc(CNC(=O)C(=O)c2cn(CC(=O)N3CCCC3)c3ccccc23)cc1	-3%	-5%	-9%	-15%	0	-14%
COc1cc2c(cc1OC)CN(C(=O)c1ccc(OC)c(S(=O)(=O)N3CCCC3)c1)CC2	-6%	?	29µM*	-16%	-8	7%
CC1=NNC(=O)/C1=C\c1cn(-c2ccccc2)nc1-c1cccs1	8.2µM*	2.6µM*	2.6µM*	8.2µM*	-96*	?
CC(C)(C)c1ccc(NC(=S)NCc2cccs2)cc1	?	?	?	?	9	32µM*
CCCSc1ncc(Cl)c(C(=O)Nc2ccccc2C(=O)OC)n1	.	.	.	.	.	2%
CCc1noc(-c2nc(-c3ccc(OC)cc3OC)no2)n1	.	.	.	.	.	0%
Cc1cc(OCCCN2CCC(C(O)(c3ccccc3)c3ccccc3)CC2)ccc1Br	16µM*	5.8µM*	5.8µM*	?	-75*	?
COc1ccccc1C(=O)NCC(=O)Nc1ccccc1	-1%	?	-12%	-2%	30	11%
CC(C)(C)c1ccc(S(=O)(=O)/N=C2\C=C(NS(=O)(=O)c3ccccc3)C(=O)c3ccccc32)cc1	23µM*	21µM*	21µM*	16µM*	19	25µM*
CO[C@H]1/C=C\O[C@@]2(C)Oc3c(C)c(O)c4c(O)c(c5c(nc6cc(C)ccn65)c4c3C2=O)NC(=O)C(C)=CC=C[C@H](C)[C@H](O)[C@@H](C)[C@@H](O)[C@@H](C)[C@H](OC(C)=O)[C@H]1C	.	.	.	.	.	-33%[57.4 µM]
CCN1CC(CN(C)Cc2cn(-c3cccc(C)c3)nc2-c2cccc(F)c2)CC1=O (stereo not drawn)	2%	16µM*	18µM*	-7%	?	-14%
O=C(NCCSCc1ccco1)Nc1ccc(Cl)cc1	0%	?	12µM*	-5%	-5	0%
CC1CCN(S(=O)(=O)c2ccc3c(c2)oc(=O)n3CC(=O)NCc2ccc(F)cc2)CC1	.	12µM*	8.2µM*	.	.	-23%
CCN(CC)c1ccc(NC(=O)CN2CCN(S(=O)(=O)c3cc(Cl)ccc3OC)CC2)cc1	?	?	16µM*	?	-29	?
Cc1cccc(N2CCN(C(=O)c3cc4c(=O)n(C)c5ccccc5c4s3)CC2)c1C	.	?	5.8µM*	.	.	2%
SMILES	HT1080NT lethal	DT40 TDP1 CPT	DT40 TDP1 no CPT	HT1080 IDH1KD tx	IL-1B inflam inh	ALOX12 inh
CC(C)NC(=O)NCC1Cn2cccc2CN1C (stereo not drawn)	.	.	.	.	.	74%
COc1cc(NC(=O)c2nccnc2N)cc(C(=O)Nc2cccc(C(F)(F)F)c2)c1	?	?	?	?	58	19%
CCCSc1ncc(Cl)c(C(=O)Nc2ccc(S(=O)(=O)N3CCCCC3CC)cc2)n1 (stereo not drawn)	.	.	.	.	.	3%
COc1cccc(C(=O)CN2CCN(S(=O)(=O)c3ccc(Cl)cc3)CC2)c1	.	?	?	.	.	56µM*
CC(C)c1nc(C#N)c(NN)o1	8%	0%	-10%	-5%	44	0%
CCOc1ccc(Nc2nc3cc(S(=O)(=O)N(CC)CC)ccc3o2)cc1	?	5.8µM*	7.3µM*	?	43	.
C=CCC[C@@H](Cc1ccc(F)cc1)C(=O)OC[C@@H](Cc1c[nH]c2ccccc12)NC(=O)[C@@H](CC=C)CC(=O)N[C@@H](CO)Cc1ccccc1	-1%	23µM*	?	-3%	-19	7%
CN(C)c1ccc(CN2CCn3c(nn(-c4ccc([N+](=O)[O-])cc4)c3=O)C2)cc1	.	.	.	.	.	30%
O=C(c1cnccn1)N1CCc2c(n(Cc3ccccc3)n(-c3ccccc3)c2=O)C1	.	.	.	.	.	-25%[176 µM]
CCCCNC(=O)c1cc2n(n1)C(C(F)(F)F)CC(c1ccccc1)N2 (stereo not drawn)	-2%	-24%	-11%	6%	-9	4%
COC(=O)CN(C)Cc1cn(-c2ccc(C)cc2)nc1-c1cccc(C)c1	.	.	.	.	.	36%
CCOc1ccccc1CNC(=O)C(C)C1CCOCC1 (stereo not drawn)	.	.	.	.	.	42%
CC(=O)c1ccc(NC(=O)CSc2nc(N3CCOCC3)nc(N3CCOCC3)n2)cc1	-8%	-21%	-17%	-8%	-7	17%
CCOc1cc2nc(-c3ccc(OC)c(OC)c3)nc(NCCCN3CCOCC3)c2cc1OC	?	?	21µM*	?	-60*	0%
COc1ccc(-n2c(SCC(=O)c3c[nH]c(C(=O)N4CCCC4)c3)nnc2-c2ccncc2)cc1	.	.	.	.	.	-9%
COc1ccc(N(C(=O)c2cccnc2)S(=O)(=O)c2ccc3c4c(cccc24)C(=O)N3C)cc1	?	?	?	?	-28	3%
COc1ccc(-n2ccc3ccccc32)cc1	8%	-15%	-23%	12%	35	-13%
Cn1cnc2c1c(=O)n(CCCSc1nc3ccccc3[nH]1)c(=O)n2C	.	.	.	.	.	-11%

Screens: PubChem BioAssay, National Center for Advancing Translational Sciences (NCATS)
